Source: PubChem BioAssay (several laboratories)
Gli-Sufu antag – blocks Gli-Sufu signaling in a luciferase reporter. Sufu-KO-LIGHT fibroblasts, Gli luciferase reporter luminescence. inhibition, % at 5 µM. hit rate 0.74% among 340,000. AID 588413;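 active means inhibition above about 55%, limit read from the data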;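 further: 0% = DMSO-treated cells and 100% = wells with medium but no cells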
SRC2 inh – human SRC2 (NCOA2) inhibition | Q15596 | HEK293 GAL4-SRC2 luciferase reporter, luminescence | inhibition, % at 9 µM | hit rate 0.17% among 370,000;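 active means inhibition above the mean inhibition of all tested compounds plus 3 SD, set per campaign, cut at about 52% in these data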;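 further: 0% = DMSO treated cells and 100% = cells given Gossypol at 36 µM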
Target sequence (Q15596 whole entry, looked up, the tested form may be a part): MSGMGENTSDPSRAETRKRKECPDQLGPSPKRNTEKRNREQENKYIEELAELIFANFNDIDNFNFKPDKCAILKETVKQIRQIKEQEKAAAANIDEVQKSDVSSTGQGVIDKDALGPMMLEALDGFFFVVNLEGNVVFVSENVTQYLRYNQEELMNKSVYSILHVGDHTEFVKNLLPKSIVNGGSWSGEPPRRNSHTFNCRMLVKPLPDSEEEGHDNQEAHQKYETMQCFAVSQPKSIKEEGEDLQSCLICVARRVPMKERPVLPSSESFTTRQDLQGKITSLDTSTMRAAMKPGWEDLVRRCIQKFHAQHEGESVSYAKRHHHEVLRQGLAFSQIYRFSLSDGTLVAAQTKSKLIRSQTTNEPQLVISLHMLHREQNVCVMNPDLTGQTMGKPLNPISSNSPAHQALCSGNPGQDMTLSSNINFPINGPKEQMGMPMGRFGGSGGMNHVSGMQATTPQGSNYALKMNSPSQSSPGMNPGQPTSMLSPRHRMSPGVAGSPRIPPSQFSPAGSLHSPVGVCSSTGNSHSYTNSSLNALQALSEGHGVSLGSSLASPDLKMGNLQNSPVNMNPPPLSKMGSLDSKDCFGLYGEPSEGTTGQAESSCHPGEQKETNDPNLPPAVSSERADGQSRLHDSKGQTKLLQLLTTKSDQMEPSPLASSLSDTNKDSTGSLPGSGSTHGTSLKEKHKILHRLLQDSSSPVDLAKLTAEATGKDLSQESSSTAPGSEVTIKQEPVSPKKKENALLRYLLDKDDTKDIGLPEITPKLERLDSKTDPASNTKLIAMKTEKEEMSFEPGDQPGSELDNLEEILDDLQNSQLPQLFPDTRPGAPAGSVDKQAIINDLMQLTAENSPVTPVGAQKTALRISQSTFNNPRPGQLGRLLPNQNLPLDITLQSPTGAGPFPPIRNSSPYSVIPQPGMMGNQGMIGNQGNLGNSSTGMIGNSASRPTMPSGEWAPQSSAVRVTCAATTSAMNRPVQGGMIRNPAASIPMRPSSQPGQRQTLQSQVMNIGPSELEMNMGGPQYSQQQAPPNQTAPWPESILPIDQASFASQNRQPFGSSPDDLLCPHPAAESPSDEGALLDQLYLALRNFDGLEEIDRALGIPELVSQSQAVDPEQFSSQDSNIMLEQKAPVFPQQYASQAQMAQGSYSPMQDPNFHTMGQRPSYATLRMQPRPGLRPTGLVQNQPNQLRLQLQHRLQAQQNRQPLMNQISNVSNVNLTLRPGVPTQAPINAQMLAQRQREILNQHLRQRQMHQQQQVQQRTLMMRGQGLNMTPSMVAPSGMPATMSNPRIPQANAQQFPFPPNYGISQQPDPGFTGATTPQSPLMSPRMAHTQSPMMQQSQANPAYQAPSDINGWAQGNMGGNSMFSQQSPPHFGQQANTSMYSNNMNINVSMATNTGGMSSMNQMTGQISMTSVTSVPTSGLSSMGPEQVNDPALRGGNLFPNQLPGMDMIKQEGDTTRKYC
SRC3 inh – inhibits human SRC3 coactivator. HEK293 GAL4-SRC3 luciferase reporter, luminescence. inhibition, % at 3.6 µM. hit rate 0.17% among 360,000. AID 588352;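 active means inhibition above a per-campaign cutoff, the mean of all compounds plus 3 SD, cut at about 60% in these data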;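 further: 0% = DMSO-treated cells and 100% = gossypol-treated cells at 36 µM; higher means less SRC3-driven luciferase light from the GAL4 reporter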
NR5A2 inv ag – NR5A2 inverse agonism in reporter assay. HEK293T StAR-luciferase reporter, LRH-1 transfected, 24 h. inhibition, % at 3.6 µM. hit rate 0.13% among 360,000;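 active means inhibition above the mean inhibition of all tested compounds plus 3 SD, cut at about 73% in these data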;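 further: 0% = DMSO wells and 100% = reporter-only cells lacking LRH-1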
NCOA1 inh – human NCOA1 inhibition. Q15788. hit rate 0.12% among 360,000. AID 588354. HEK293 GAL4-SRC1 luciferase reporter, luminescence. inhibition, % at 3.6 µM;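 active means inhibition above the campaign mean plus 3 SD, with each screening campaign given its own cutoff, cut at about 60% in these data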;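 further: 0% = DMSO treated cells and 100% = gossypol at 36 µM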
COUP-TFII inh – inhibitors of human COUP-TFII (NR2F2) | HEK293T NGFI-A luciferase reporter, luminescence | inhibition, % at 8.6 µM | hit rate 0.7% among 370,000;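 active means inhibition above a per-plate cutoff, mean inhibition of test wells between control levels plus 3 SD, cut at about 38% in these data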;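 further: cells cotransfected with COUP-TFII expression vector driving the NGFI-A reporter; 0% = median of COUP-TF2 test wells and 100% = reporter-only cells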
Gli antag conf – Gli-SUFU antagonism confirmation, single concentration; shares compounds with Gli-Sufu antag; Sufu-KO-LIGHT cells, Gli luciferase reporter, luminescence; inhibition, % at 5 µM; hit rate 40% among 2,500; AID 602428;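 active means mean inhibition at 5 µM reaching about 45%, limit read from the data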;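 further: plate controls were DMSO-treated cells for no effect and wells lacking cells for full effect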
SufuKO cytotox – cytotoxicity counter-screen for Gli-SUFU antagonists | shares compounds with Gli-Sufu antag | cytotoxicity, % at 5 µM | hit rate 32% among 2,500 | Sufu-KO-LIGHT cells cytotoxicity, ATP luminescence;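 active means mean cytotoxicity at 5 µM above about 25%, limit read from the data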;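 further: cells exposed to compound overnight for roughly 16 to 18 hours; plate controls were DMSO wells with cells for no effect and medium without cells for full effect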
Wnt3a counter – inhibits Wnt3a reporter, counter-screen for Gli-SUFU antagonists | inhibition, % at 6.25 µM | Wnt-LIGHT cells, Wnt3a-driven luciferase reporter, luminescence | hit rate 20% among 2,500 | shares compounds with Gli-Sufu antag;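 active means mean inhibition above about 25%, limit read from the data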
* hit, by the source's call; x = no result given; ! = not active in a repeat. This is a sample that favours compounds with a hit; in the whole collection about 1.3% have one here.

SMILES | Gli-Sufu antag | SRC2 inh | SRC3 inh | NR5A2 inv ag | NCOA1 inh | COUP-TFII inh | Gli antag conf | SufuKO cytotox | Wnt3a counter
O=C(c1ccc(Br)cc1)c1cc([N+](=O)[O-])ccc1N1CCOCC1 | 22 | -1 | 22 | 38 | 0 | 8 | x | x | x
COc1ccc(C2CC(c3ccco3)n3ncnc3N2)cc1 (stereo not drawn) | 57* | -19 | 12 | -4 | 10 | 3 | 10 | 15 | -3
CN(C)C(=O)N1CCN(C(=O)[C@H]2O[C@@H](n3ccc(N)nc3=O)[C@H](O)[C@@H]2O)CC1 | x | -12 | x | x | x | 4 | x | x | x
COc1ccc(S(=O)(=O)NC2CC(C)(C)NC(C)(C)C2)cc1C(C)C | 51 | 15 | -1 | -6 | 1 | -6 | 17 | 11 | -18
Cc1ccccc1C(=O)N(C)[C@H]1C[C@H]2c3[nH]c4c(-c5ccc6c(c5)OCO6)cccc4c3CCN2C(=O)[C@H]1[C@H](C)O | x | -4 | x | x | x | -6 | x | x | x
Cc1cc(SC#N)cc(C)c1NC(=O)CCl | 51 | -12 | -7 | 44 | -7 | -11 | 46* | 50* | 19
Cn1cc(/C=C/c2cc[n+](C)cc2)c2cc(F)ccc21 | 36 | x | 20 | 6 | 5 | x | x | x | x
Cc1cc(C)c(NS(=O)(=O)c2cccc3cccnc23)c(C)c1 | 6 | -12 | 10 | -4 | -12 | 7 | x | x | x
CC(=O)Nc1ccc(CNc2ncnc3ccc(-c4c(C)noc4C)cc23)cc1 | 73* | -86 | -5 | 22 | -57 | -118 | 78* | 31* | -22
COC(=O)c1cc2c(c3c4cc(F)ccc4n(S(=O)(=O)c4cccc(C)c4)c13)C(=O)N(C)C2 | x | 0 | x | x | x | -1 | x | x | x
O=C(/C=C/c1ccccc1)CC(O)(c1ccccc1)C(F)(F)C(F)F (stereo not drawn) | -2 | 35 | 34 | 23 | 14 | 3 | x | x | x
O=C(NC1CCCCN(Cc2cccc(Cl)c2)C1=O)c1cccc2nsnc12 (stereo not drawn) | x | 6 | x | x | x | 8 | x | x | x
CCCN1CCN(C(=O)c2cc(COc3ccc4ncccc4c3)on2)CC1 | 13 | 16 | 14 | 10 | 21 | 31 | x | x | x
CC1=C(C(N)=O)C(c2cccnc2)n2nc(SCc3ccccc3Cl)nc2N1 (stereo not drawn) | 58* | x | 5 | 20 | 5 | x | 10 | 7 | -12
CCCCn1c(C)nc2cc(S(=O)(=O)N3CCOCC3)ccc21 | 6 | -6 | -5 | -5 | 12 | 2 | x | x | x
CCOC(=O)c1c(N)sc(C(O)(C(F)(F)F)C(F)(F)F)c1-c1ccc(F)cc1 | 53 | -1 | 13 | 9 | 1 | 0 | 6 | 5 | -56
Cc1cc[n+](C(C)C(=O)c2ccc(-c3ccccc3)cc2)cc1 (stereo not drawn) | 82* | 2 | 34 | 37 | 8 | 35 | 75* | 27* | -12
CCN1CCCC1CNc1ncnc2c1[nH]c1ccc(Cl)cc12 (stereo not drawn) | 52 | 1 | -7 | -9 | -8 | -9 | 40 | 13 | -95
O=C(CSCc1ccc(Cl)cc1)N/N=C/c1ccccc1 | 51 | -31 | 9 | -4 | -25 | -5 | 8 | 15 | -3
COc1cccc2sc(=NC(=O)CS(=O)(=O)c3ccc(F)cc3)n(C)c12 | 61* | 8 | -4 | 3 | -8 | 15 | 53* | 29* | 14
O=C(NCc1ccccc1)[C@H]1CCCN1C(=O)[C@H]1CCCN1C(=O)c1ccc(Cl)cc1 | x | -15 | x | x | x | -2 | x | x | x
CCn1cc[n+](C)c1P(c1ccccc1)c1ccccc1 | 51 | 23 | 13 | -1 | 4 | 5 | 55* | 13 | 23
CCOC(=O)c1sc(NC(=O)Nc2ccccc2F)nc1C | 51 | 16 | 23 | -17 | 16 | 7 | 41 | 49* | 85*
COc1ccc(CN(C2CCCC2)S(=O)(=O)c2ccc(-n3cnnn3)cc2)cc1 | 58* | 18 | 2 | 0 | 8 | 15 | 14 | 11 | 1
O=C(N[C@H](Cc1ccccc1)C(=O)NCC1CCCO1)[C@H]1O[C@@H](n2ccc(=O)[nH]c2=O)[C@H](O)[C@@H]1O (stereo partly drawn) | x | -26 | x | x | x | -2 | x | x | x
SMILES | Gli-Sufu antag | SRC2 inh | SRC3 inh | NR5A2 inv ag | NCOA1 inh | COUP-TFII inh | Gli antag conf | SufuKO cytotox | Wnt3a counter
CCOc1ccccc1OCC(=O)Nc1nnc(C)s1 | 94* | -10 | -4 | -7 | 0 | 9 | 21 | -7 | 9
O=C(Nc1ccc(N2CCN(C(=O)c3ccccc3)CC2)c(Cl)c1)c1ccco1 | -13 | 9 | 12 | 3 | 8 | 16 | x | x | x
Nn1c(SCC(=O)N2c3ccccc3Sc3ccc(Cl)cc32)nnc1-c1n[nH]c2c1CCC2 | x | -27 | x | x | x | -9 | x | x | x
Cn1nccc1C(=O)N1CCN(C23CC4CC(CC(C4)C2)C3)CC1 | 10 | -1 | 2 | 13 | 2 | 6 | x | x | x
COC(=O)c1ccc2c(c1)C(NC(C)=O)CCc1cc(OC)c(OC)c(OC)c1-2 (stereo not drawn) | 65* | 18 | 11 | 26 | -17 | -79 | 60* | 57* | 14
CCOc1ccc(-n2c(SCC(=O)NN=Cc3ccc(C(=O)O)cc3)nnc2-c2cccnc2)cc1 | x | -9 | x | x | x | -7 | x | x | x
COc1ccc(NC(=O)CSCC(=O)N2c3ccccc3CCc3ccccc32)cc1 | 66* | -10 | 8 | 5 | 17 | 3 | 15 | 2 | -4
Cc1ccccc1NC(=S)N(CCc1c(C)[nH]c2ccc(F)cc12)Cc1ccncc1 | 59* | -30 | -5 | 26 | 5 | 1 | 18 | 26* | -28
Cc1ccccc1NC(=O)NCCc1c[nH]c2ccccc12 | -13 | 3 | 13 | 7 | -12 | -14 | x | x | x
CN(C)S(=O)(=O)c1ccc2nnn(O)c2c1 | 59* | -44 | -21 | -19 | -38 | 4 | 15 | 2 | 19
Cc1ccc(C(=O)N2CCN(c3nc4ccccc4n3C)CC2)cc1 | 70* | -5 | 13 | -8 | 5 | -8 | 13 | 23 | -83
COc1ccc(-c2n(Cc3ccccc3)c3ccccc3[n+]2Cc2ccccc2)cc1 | 72* | 35 | 35 | 44 | -2 | 23 | 77* | 33* | -24
COc1ccc(C(C(=O)N(C)C2CCCC2)N(Cc2ccc(F)cc2)C(=O)c2ccc3ccccc3c2)cc1OC (stereo not drawn) | x | 20 | x | x | x | 17 | x | x | x
CCOc1ccccc1NC(=S)NC(=O)CCCOc1ccc(Cl)cc1Cl | 65* | -13 | 8 | -1 | 8 | 11 | 30 | -1 | -39
COc1ccc(-c2coc3c(C(=O)Nc4cccc(C(C)=O)c4)cccc23)c(C)c1 | x | -17 | 0 | -4 | -5 | 18 | x | x | x
